# About 83,000 compounds went through this panel and 20% of them were active in at least one assay; those are over-represented in the sample as a whole.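 Method: cells in 96-well plates; compound added at one concentration; 48 h incubation; percent growth measured; values under 10 scored active.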 Active and inactive are the calls of the source.
# System: MDA-MB-468 breast
# Assay: NCI-60 one-dose screen, 48 h (100 = growth as untreated, 0 = no growth, -100 = all killed)
# Conditions: 10 µM unless noted
row,SMILES,growth
1,Cc1cc(C(=O)/C=C/c2ccc[nH]2)ccc1-n1ccc(C(F)(F)F)n1,90.2% (inactive)
2,COc1ccc(-c2c[nH]c(C(=O)O)c2-c2cc(OC)c(OC)c(OC)c2)cc1,11.8% (inactive)
3,C#C[C@]1(O)CC[C@H]2[C@@H]3CC=C4c5sc(Nc6ccc(OC)nc6)nc5CC[C@]4(C)[C@H]3CC[C@@]21C,17.4% (inactive)
4,O=C1/C(=C/c2ccc(OCc3ccccc3)cc2)Oc2cc(OCCN3CCCCC3)ccc21,48.3% (inactive)
5,CC(=O)N1N=C(c2ccc3c(c2)OCO3)CC1c1c(C)nn(-c2ccccc2)c1N(C)Cc1ccccc1 (stereo not given),61.5% (inactive)
6,CC(=O)C(/C=N/C(N)=O)=C(/C)O,109% (inactive)
7,COc1ccc(-c2nnc(SCC(=O)Nc3ccc(C(=O)/C=C/c4ccc(Cl)cc4)cc3)o2)cc1OC,99.4% (inactive)
8,CCOC(=O)/C=C1\S/C(=N\Nc2cc(=O)[nH]c3ccc(Br)cc23)N(c2ccccc2)C1=O,56.1% (inactive)
9,COc1ccc(C2=Nc3c(N)nc(N)nc3NC(c3cccc(Nc4ccnc5cc(C(F)(F)F)ccc45)c3)C2)cc1 (stereo not given),46.1% (inactive)
10,COc1cc2nc(Cl)nc(Nc3cccc(C4=Nc5c(N)nc(N)nc5NC(c5ccc(Cl)cc5)C4)c3)c2cc1OC (stereo not given),27.5% (inactive)
11,Cc1ccc2c(c1)Nc1ccc(C)cc1C2(C)C,101% (inactive)
12,C/C=C/C1OC23CCCCC2C(C#N)(C(=N)O3)C1(C#N)C#N (stereo not given),77.7% (inactive)
13,CN1CCCc2cc(/C=C3\SC(=S)N(C(Cc4ccc(O)cc4)C(=O)O)C3=O)ccc21 (stereo not given),93.6% (inactive)
14,O=C1OCC/C1=C\OCCCO/C=C1\CCOC1=O,92.8% (inactive)
15,C=C1CCC2C3(C)COC(c4ccccc4)OC3CCC2(C)C1C/C=C1/C(=O)OCC1OC(C)=O (stereo not given),53% (inactive)
16,CC(=O)OC[C@]12CC[C@@H](/C(C)=N/O)[C@@H]1[C@H]1CC[C@@H]3[C@@]4(C)CCCNC(C)(C)[C@@H]4CC[C@@]3(C)[C@]1(C)CC2,54.1% (inactive)
17,CC[C@@H]1OC(=O)[C@H](C)[C@@H](O[C@H]2C[C@@](C)(OC)[C@@H](O)[C@H](C)O2)[C@H](C)[C@@H](O[C@@H]2O[C@H](C)C[C@H](N(C)C)[C@H]2O)[C@](C)(O)C[C@@H](C)[C@@H]2N[C@@H](COCCOC)O[C@H]([C@H]2C)[C@]1(C)O,109% (inactive)
18,O=C(Nc1ccc2[nH]ncc2c1)c1csc(Nc2ccccc2)n1,14.4% (inactive)

row,SMILES,growth
1,COc1ccc(C/C(C)=C(\c2ccc(O)cc2)c2ccc(OCCN3CCCC3)cc2)cc1,124% (inactive)
2,Oc1c(CCl)cc(Cl)cc1Cc1cc(Cl)cc(Cc2cc(Cl)cc(CCl)c2O)c1O,18.8% (inactive)
3,C(=C1c2ccccc2-c2ccccc21)c1ccccn1,22.4% (inactive)
4,OCCNc1nccc(N2CCN(c3ccnc4cc(Cl)ccc34)CC2)n1,54.8% (inactive)
5,O=C(CSc1nc2ccccc2c(=O)n1-c1ccccc1)Nc1cccc(C(=O)/C=C/c2ccccc2)c1,91.3% (inactive)
6,Cc1c(C(N)=O)sc2c1c(=O)n(Cc1ccccc1)c1nnc(S(=O)(=O)CC(=O)Nc3ccc(Cl)cc3)n21,33.2% (inactive)
7,CC(C)N(Cc1ccc(CN(C(=O)CCl)C(C)C)cc1)C(=O)CCl,15.4% (inactive)
8,COc1cccc(/C=N/NC(=O)c2cnn3c2NC(c2ccccc2)C3)c1Oc1ccccc1 (stereo not given),47.3% (inactive)
9,Nc1nc(Cl)c2c(C(F)(F)F)cn(CC3CCNCC3)c2n1,26.8% (inactive)
10,O=S(=O)(Oc1ccc(-c2ccc3sccc3c2)cc1)c1ccccc1,85.2% (inactive)
11,O=C(CCc1nnc(SCc2ccccc2)s1)c1nc2ccccc2[nH]1,103% (inactive)
12,Cn1c(=O)c2[nH]c(Cc3ccc4c(c3)OCO4)nc2n(C)c1=O,106% (inactive)
13,COc1cc(-c2nn(-c3ccc(NC(=O)NCCNS(=O)(=O)c4ccc(F)cc4)cc3)cc2-c2ccncc2)ccc1Cl,-27% (active)
14,CCCCOC(=O)Oc1ccc(C(=O)Oc2ccc(OCC)cc2)cc1,113% (inactive)
15,C/C(=N\NC(=O)Cn1c(-c2ccc(S(C)(=O)=O)cc2)nc2cc(Cl)ccc21)c1ccc(Cl)cc1,68.7% (inactive)
16,CCN(CC)CCOC(COc1cc(C)cc(C)c1)COc1cc(C)cc(C)c1,9.41% (active)
17,COc1ccc(C(O)c2cc3c(N)c(C(=O)Nc4ccccc4)sc3nc2C)cc1 (stereo not given),9.92% (active)

# Reference: PubChem BioAssay (NCI)
